High-throughput results from PubChem BioAssay.
This is a sample that favours compounds with a hit; in the whole collection about 12% have one here.
TDP1 block: qHTS Assay for Inhibitors of Tyrosyl-DNA Phosphodiesterase (TDP1); Tyrosyl-DNA phosphodiesterase 1 (Homo sapiens), Q9NUW8; recombinant TDP1, AlphaScreen DNA substrate cleavage; Potency, µM (series often up to 130 µM), actives largely listed as inhibitors; 350,000 tested, 0.28% active; note: nearly all actives have a fitted effect of over 40% in size
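Signal: AlphaScreen proximity between streptavidin donor and anti-FITC acceptor beads on intact substrate. Reaction: Tdp1 1 nM, substrate 15 nM final, 5 min RT after 15 min compound preincubation.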
G9a inh: qHTS Assay for Inhibitors of Histone Lysine Methyltransferase G9a | 350,000 tested, 8.8% active | AID 504332, 2011 | G9a H3K9 monomethylation, AlphaScreen, 2 h | Potency, µM (series often up to 102 µM), actives largely listed as inhibitors | Histone-lysine N-methyltransferase EHMT2 (Homo sapiens), Q96KQ7; note: nearly all actives have a fitted effect of over 75% in size
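Methyltransferase reactions run at room temperature for 2 h (20 nM enzyme, 500 nM biotin-H3K9 peptide, 20 uM SAM) after a 15 min compound preincubation; product detected by AlphaScreen beads and anti-H3K9me1 antibody.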
BAZ2B inh: qHTS Assay for Inhibitors of BAZ2B. Bromodomain adjacent to zinc finger domain protein 2B (Homo sapiens), Q9UIF8. Potency, µM (top dose mostly 114 µM), actives largely listed as inhibitors. 360,000 tested, 4.4% active. AlphaScreen BAZ2B-H3K14Ac peptide displacement; note: nearly all actives have a fitted effect of over 60% in size
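Compounds, titrated to a top concentration of 110 uM, were incubated 30 min at room temperature with preformed BAZ2B/acetyl-K14 H3 peptide complex (50 nM each). Proximity signal was measured by AlphaScreen after 20 min with beads.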
Sfp inh: qHTS Assay for Inhibitors of Bacillus subtilis Sfp phosphopantetheinyl transferase (PPTase); Biochemical Sfp PPTase activity, qHTS; Potency, µM, usual class: inhibitors; 4'-phosphopantetheinyl transferase ffp (Bacillus subtilis), Q9F4F7; 310,000 tested, 3.5% active;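 note: the enzyme is Sfp with the accession as filed and its product quenches rhodamine fluorescence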
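After 15 min at room temperature with compound, 15 nM Sfp received 5 uM rhodamine-CoA plus 12.5 uM BHQ-2-ybbR (50 mM Hepes pH 7.6, 10 mM MgCl2). Rate came from the fluorescence difference over 30 min, ex 525/em 598 nm.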
JMJD2A Tudor: qHTS Assay for Inhibitors of JMJD2A-Tudor Domain. Lysine-specific demethylase 4A (Homo sapiens), O75164. AlphaScreen JMJD2A-Tudor / H3K4me3 peptide binding. Potency, µM (titrated, usually from 114 µM), most hits filed as inhibitors. 390,000 tested, 4.4% active. AID 504339, 2011; note: nearly all actives have a fitted effect of over 50% in size
Target sequence (O75164 whole entry, looked up, the tested form may be a part): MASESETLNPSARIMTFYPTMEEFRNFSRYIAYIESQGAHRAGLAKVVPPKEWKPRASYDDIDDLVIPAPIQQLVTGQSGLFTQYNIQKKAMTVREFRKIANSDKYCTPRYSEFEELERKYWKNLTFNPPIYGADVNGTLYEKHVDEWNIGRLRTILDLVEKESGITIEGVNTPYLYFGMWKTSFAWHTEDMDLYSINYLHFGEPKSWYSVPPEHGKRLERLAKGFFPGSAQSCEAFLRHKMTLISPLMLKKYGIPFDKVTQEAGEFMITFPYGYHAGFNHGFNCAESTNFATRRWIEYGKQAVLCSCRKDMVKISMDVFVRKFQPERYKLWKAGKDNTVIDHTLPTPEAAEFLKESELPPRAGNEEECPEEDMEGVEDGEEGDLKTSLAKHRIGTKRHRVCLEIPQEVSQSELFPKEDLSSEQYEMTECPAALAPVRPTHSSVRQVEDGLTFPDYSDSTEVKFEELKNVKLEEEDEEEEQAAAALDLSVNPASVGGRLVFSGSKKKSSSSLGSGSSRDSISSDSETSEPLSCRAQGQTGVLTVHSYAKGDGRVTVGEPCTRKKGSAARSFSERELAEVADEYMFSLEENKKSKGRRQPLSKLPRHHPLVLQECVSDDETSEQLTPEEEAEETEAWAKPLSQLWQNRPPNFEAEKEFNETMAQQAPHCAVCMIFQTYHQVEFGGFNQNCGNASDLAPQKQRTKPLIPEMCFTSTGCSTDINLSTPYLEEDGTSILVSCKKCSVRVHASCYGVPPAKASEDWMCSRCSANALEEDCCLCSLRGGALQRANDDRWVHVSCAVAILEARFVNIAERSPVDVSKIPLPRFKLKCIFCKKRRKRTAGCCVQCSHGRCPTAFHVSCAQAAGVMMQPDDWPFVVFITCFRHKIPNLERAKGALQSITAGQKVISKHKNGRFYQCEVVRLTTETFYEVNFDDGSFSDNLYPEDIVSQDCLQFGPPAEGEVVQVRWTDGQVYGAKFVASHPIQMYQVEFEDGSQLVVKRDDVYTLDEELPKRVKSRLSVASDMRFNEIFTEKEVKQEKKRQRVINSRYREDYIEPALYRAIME
HP1b chromo inh: HTS for Inhibitors of HP1-beta Chromodomain Interactions with Methylated Histone Tails; Potency, µM (doses to about 114 µM), hits mostly inhibitors; Chromobox protein homolog 1 (Homo sapiens), P83916; AlphaScreen HP1-beta / biotin-H3K9me3 peptide binding; 390,000 tested, 0.56% active; note: nearly all actives have a fitted effect of over 70% in size
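AlphaScreen: HP1-beta (50 nM) preformed 30 min with biotin-H3(1-18)K9me3 peptide (50 nM) in PBS pH 7.4, 0.01% Tween-20. Compound added for 30 min at RT, then streptavidin donor/nickel chelate acceptor beads (10 ug/mL) for 30 min.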
Large screens that a line does not name were inactive. Calls come from the whole dose curve; as a rule, active = well fitted curve in the direction sought with a large enough effect; inconclusive = small, poorly fitted or top-dose-only effect, or another doubt; inactive = no such curve, though single readings can be large; an effect the other way counts as inactive or inconclusive.

Cc1cc(OCC(=O)N2CCC(C(=O)O)CC2)c2c(C)c(C)c(=O)oc2c1	none (no result: TDP1 block)
CN(C)C(=S)Nc1ccc2ccccc2c1	none
CCc1ccc(NC(=O)Cc2csc(COc3cccc(C)c3)n2)cc1	none (no result: Sfp inh)
Cc1nnc(SC(C)C(=O)Nc2ccc(Cl)cn2)n1Cc1ccccc1 (configuration not stated)	none
CCOc1ccc(N(CC)C(=O)COc2cc(=O)n(CC)c3ccccc23)cc1	none
CNC(=S)N1N=C(c2ccc(Br)cc2)CC1c1ccc(OC)cc1 (configuration not stated)	G9a inh 2.5µM, Sfp inh 45µM, JMJD2A Tudor 2.5µM, HP1b chromo inh inconclusive
O=C(Cn1cnc2ccccc2c1=O)Nc1ccccc1N1CCOCC1	G9a inh inconclusive
Cc1ccn(Cc2n[nH]c(=S)n2Cc2ccccc2)n1	G9a inh 3.2µM, JMJD2A Tudor 8.9µM
CN1C(=O)C(Cc2c[nH]c3ccccc23)NC1=S (configuration not stated)	Sfp inh inconclusive (no result: G9a inh, BAZ2B inh, JMJD2A Tudor, HP1b chromo inh)
N=C1c2c(cc(=O)n3c2[nH]c2ccccc23)CN1CCN1CCOCC1	G9a inh 35µM (no result: BAZ2B inh)
COc1cccc(COCC(O)CN2CCC(C(N)=O)CC2)c1 (configuration not stated)	TDP1 block inconclusive
COc1ccc(OC)c(C2C(C(=O)c3ccc(C)o3)=C(O)C(=O)N2c2cc(C)on2)c1 (configuration not stated)	G9a inh 50.1µM, Sfp inh inconclusive, JMJD2A Tudor inconclusive
COC(=O)c1scc(-c2ccc(C)cc2)c1S(=O)(=O)Nc1cc(OC)c(OC)c(OC)c1	none (no result: Sfp inh)
C#CCOCCOCCOCCNc1nc(N2CCN(C(=O)[C@H](CC(N)=O)n3cc([C@@H](N)C(C)C)nn3)CC2)nc(N2CCN(C(=O)[C@H](CC(N)=O)n3cc([C@@H](N)C(C)C)nn3)CC2)n1	JMJD2A Tudor 25µM (no result: G9a inh, BAZ2B inh, Sfp inh)
Oc1ccc(N=Nc2c(O)ccc3ccccc23)cc1	G9a inh 8.9µM, BAZ2B inh 6.3µM, Sfp inh inconclusive, JMJD2A Tudor 10µM, HP1b chromo inh inconclusive
COc1ccc(-c2csc(N(CCCN(C)C)C(=O)c3ccc(C(C)(C)C)cc3)n2)cc1	G9a inh inconclusive, BAZ2B inh inconclusive, JMJD2A Tudor inconclusive
COC(=O)C1CCN(C(=O)CCC2CCCCC2)CC1	G9a inh 7.1µM
O=C(O/N=C(\c1ccccc1)c1ccccn1)c1ccc(Cl)c(Cl)c1	G9a inh 3.55µM
c1ccc(NC2=NCCN2CCCC2CCCC2)cc1	none (no result: Sfp inh)
CC(C)C[C@H](N)c1cn([C@@H](CCCCN)C(=O)N2CCNCC2)nn1	none
COc1ccc(Cn2nnnc2C(c2ccc(F)cc2)N2CCN(C3CCCC3)CC2)cc1 (configuration not stated)	none
COc1cc(CN2CCCCC2C(=O)Nc2ccc(Oc3ccccc3)nc2)ccc1O (configuration not stated)	G9a inh 5.6µM
COc1ccc(-c2nc(SC(C)C(=O)NCC3CCCO3)n[nH]2)cc1 (configuration not stated)	G9a inh 16µM (no result: Sfp inh)
CCN1CCCC1CNC(=O)c1cc(N)ccc1OC (configuration not stated)	JMJD2A Tudor 0.794µM, HP1b chromo inh inconclusive (no result: TDP1 block, G9a inh, BAZ2B inh, Sfp inh)
CCOC(=O)C1(Cc2ccc(OC)cc2)CCN(C(=O)CCc2cccnc2)CC1	none
Cc1cc(=O)n(CCCO)c(O)c1C#N	G9a inh 44.7µM
CC1=NN(C(N)=S)C(=O)C1N=Nc1ccccc1Cl (configuration not stated)	none (no result: TDP1 block)
N/C(=N\OC(=O)c1ccc([N+](=O)[O-])cc1Cl)c1ccccn1	G9a inh 20µM, BAZ2B inh 56.2µM, JMJD2A Tudor inconclusive (no result: TDP1 block)
O=C(CSc1ccccc1)N1CCCC(Nc2ccccc2)C1 (configuration not stated)	JMJD2A Tudor 16µM
Nc1c(N2CCCC2)cc(Cl)c2nonc12	G9a inh 4.5µM, JMJD2A Tudor inconclusive
O=C(NCC(c1cccs1)N1CCOCC1)c1ccccc1NS(=O)(=O)c1ccc(Cl)c([N+](=O)[O-])c1 (configuration not stated)	G9a inh 45µM
COc1ccc(C2c3c(nc(C)[nH]c3=O)Oc3ccc4ccccc4c32)cc1OC (configuration not stated)	none (no result: G9a inh, BAZ2B inh, Sfp inh, HP1b chromo inh)
Cc1cccc(N2NC(=O)/C(=C/c3ccc(-c4ccc(Cl)c(C(=O)O)c4)o3)C2=O)c1	TDP1 block 11µM, G9a inh 13µM, JMJD2A Tudor inconclusive, HP1b chromo inh inconclusive (no result: BAZ2B inh)
O=C(O)CC(NCc1ccco1)C(=O)OCCCl (configuration not stated)	G9a inh 7.9µM, BAZ2B inh inconclusive, JMJD2A Tudor 28µM
COc1ccc(-c2c3c(=O)n(C)c(=O)n(C)c3cn2Cc2ccccn2)cc1	G9a inh inconclusive, BAZ2B inh 50µM, Sfp inh inconclusive
Cc1ccc(Cn2ccnc2SCC(=O)NCc2ccc(F)cc2)cc1	none (no result: Sfp inh)
COc1ccc(C[C@@H]2CN3C(=NC[C@@H]3Cc3ccc(O)cc3)N2C[C@H](C)NC(=O)CCC2CCCCC2)cc1	Sfp inh 79µM, JMJD2A Tudor inconclusive (no result: TDP1 block, G9a inh)
CCOC(=O)C1CCN(c2c([N+](=O)[O-])c(C(Cl)Cl)nn2-c2ccccc2)CC1	G9a inh inconclusive, BAZ2B inh inconclusive, JMJD2A Tudor inconclusive, HP1b chromo inh inconclusive
Cc1ccc(S(=O)(=O)Oc2cccc([N+](=O)[O-])c2)cc1	none (no result: TDP1 block, G9a inh, BAZ2B inh, Sfp inh)
O=[N+]([O-])c1ccc(CN2CCOCCOCCOCC2)cc1	G9a inh inconclusive
Cc1ccc(CNC(=O)[C@H]2C[C@@H]2[C@H](NP(=O)(c2ccccc2)c2ccccc2)c2ccccc2)o1	G9a inh 50.1µM, BAZ2B inh inconclusive, Sfp inh 35.5µM
COC(=O)CCCC1=CC2=CC(=O)C(C)(OC(=O)c3cccs3)C(=O)C2=CN1CCN1CCOCC1 (configuration not stated)	none
Cn1c(SCC(=O)N/N=C/C=C/c2ccccc2[N+](=O)[O-])nc2ccccc21	none
CN(C)CCN1C(=O)C2C(C(=O)Nc3cc(Cl)cc(Cl)c3)C3C=CC2(O3)C1C(=O)NC1CCCCC1 (configuration not stated)	none
CCOC(=O)c1c(C)[nH]c(C)c1S(=O)(=O)N1CCCC(C(=O)N2CCN(c3cccc(Cl)c3)CC2)C1 (configuration not stated)	G9a inh inconclusive, BAZ2B inh inconclusive, JMJD2A Tudor inconclusive (no result: Sfp inh)
COc1cccc(OC(=O)CSc2nnc(-c3ccccc3OC)o2)c1	none (no result: Sfp inh)
O=C(CC1C(=O)NCCN1Cc1cccc(F)c1F)NCCCC1CCCC1 (configuration not stated)	G9a inh 50.1µM
CCOc1ccc(NC(=O)C2CCCN(C)C2)cc1 (configuration not stated)	none (no result: G9a inh)
COC(=O)C(CO)Nc1ncnc2onc(-c3ccc(F)cc3)c12 (configuration not stated)	none (no result: TDP1 block)
CSc1ccccc1N=CC1=C(O)CC(C)(C)CC1=O	G9a inh inconclusive
